According to the supplement of paper PMC8728848:
The entries come from a sample that favours the strongest signals as a whole.

How the values were obtained:
Experiment in all cases: glycan array binding signal (z-score within array); higher = stronger binding
Settings in all cases: glycan notation: IUPAC condensed, linker removed
[1] = molecular target: Man(a1-2)Man(a1-3)[Man(a1-2)Man(a1-6)]Man(a1-6)[Man(a1-2)Man(a1-2)Man(a1-3)]Man(b1-4)GlcNAc(b1-4)GlcNAc
Outline: (§1)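 The binding signal is a Z-score computed within each array. Data were drawn from 3228 arrays in the Consortium for Functional Glycomics database, restricted to those with a known protein sequence. Scores were averaged over arrays of the same protein sequence at different concentrations or buffers, and over linkers, and negative values can be taken as non-binding.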

[2] = molecular target: Man(a1-2)Man(a1-3)[Man(a1-6)]Man(a1-6)[Man(a1-2)Man(a1-3)]Man(b1-4)GlcNAc(b1-4)GlcNAc
Outline: as §1

[3] = molecular target: Man(a1-2)Man(a1-6)[Man(a1-3)]Man(a1-6)[Man(a1-2)Man(a1-2)Man(a1-3)]Man
Outline: as §1

[4] = molecular target: Man(a1-2)Man(a1-6)[Man(a1-3)]Man(a1-6)[Man(a1-2)Man(a1-2)Man(a1-3)]Man(b1-4)GlcNAc(b1-4)GlcNAc
Outline: as §1

[5] = molecular target: Man(a1-3)[Man(a1-6)]Man(a1-6)[Man(a1-2)Man(a1-3)]Man(b1-4)GlcNAc(b1-4)GlcNAc
Outline: as §1

[6] = molecular target: Neu5Ac(a2-6)Gal(b1-4)GlcNAc(b1-2)Man(a1-3)[Gal(b1-4)GlcNAc(b1-2)Man(a1-6)]Man(b1-4)GlcNAc(b1-4)GlcNAc
Outline: as §1

[7] = molecular target: Neu5Ac(a2-6)Gal(b1-4)GlcNAc(b1-2)Man(a1-6)[Man(a1-3)]Man(b1-4)GlcNAc(b1-4)GlcNAc
Outline: as §1

[8] = molecular target: Neu5Ac(a2-6)Gal(b1-4)GlcNAc(b1-3)Gal(b1-3)GlcNAc
Outline: as §1

[9] = molecular target: Neu5Ac(a2-6)Gal(b1-4)GlcNAc(b1-6)[Gal(b1-3)]GalNAc
Outline: as §1

[10] = molecular target: Neu5Ac(a2-6)Gal(b1-4)GlcNAc6S
Outline: as §1

Neu5Ac(a2-6)GalNAc = molecular target: Neu5Ac(a2-6)GalNAc
Outline: as §1

[11] = molecular target: Neu5Ac(a2-6)GlcNAc(b1-4)GlcNAc
Outline: as §1

Neu5Gc(a2-3)Gal(b1-4)Glc = molecular target: Neu5Gc(a2-3)Gal(b1-4)Glc
Outline: as §1

B1: Microvirin-2 (Microcystis aeruginosa) (protein)
chain: MPNFSHTCSSINYDPDSTILSAECQARDGEWLPTELRLSDHIGNIDGELQFGDQNFQETCQDCHLEFGDGEQSVWLVCTCQTMDGEWKSTQILLDSQIDNNDSQLEIGGSMPNFSHTCSSINYDPDSTILSAECQARDGEWLPTELRLSDHIGNIDGELQFGDQNFQETCQDCHLEFGDGEQSVWLVCTCQTMDGEWKSTQILLDSQIDNNDSQLEIG
glycan array binding signal (z-score) [1]: 3.1
glycan array binding signal (z-score) [2]: 5.79
glycan array binding signal (z-score) [3]: 6.04
glycan array binding signal (z-score) [4]: 13.3
glycan array binding signal (z-score) [5]: 7.25
glycan array binding signal (z-score) [6]: -0.142
glycan array binding signal (z-score) [7]: -0.143
glycan array binding signal (z-score) [8]: -0.123
glycan array binding signal (z-score) [9]: -0.107
glycan array binding signal (z-score) [10]: -0.142
glycan array binding signal (z-score) (Neu5Ac(a2-6)GalNAc): -0.133
glycan array binding signal (z-score) [11]: -0.135
glycan array binding signal (z-score) (Neu5Gc(a2-3)Gal(b1-4)Glc): -0.12
